# Assay results from PubChem BioAssay (Tox21).
# Values without a mark were called inactive. Records with an inconclusive call do not appear. Entries that show only a call come without a potency. Calls of active or inactive are those of the source. The call rests on the fitted dose curve; in most records, active means well fitted curve in the direction sought with a large enough effect in the repeat runs; inconclusive means weak or mixed curves; inactive means no such curve, though single readings can be large; an effect the other way counts as inactive or inconclusive.
# Key:
# [1] = A CellTox Green Cytotoxicity Assay to monitor cytotoxicity in HepG2 cells - 16 hour (AID 1224876); further: nearly all actives have a fitted effect of over 45% in size
# In short: (§1)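 Nonlytic assay: viable cells exclude the dye, so fluorescence scales with cell death. HepG2 at 600 cells/well, compounds added after 5 h, signal read across 40 h.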
# [2] = A CellTox Green Cytotoxicity Assay to monitor cytotoxicity in HepG2 cells - 24 hour (AID 1224878); further: nearly all actives have a fitted effect of over 45% in size; further: potency means the concentration at half of the fitted maximal effect
# In short: as §1
# [3] = A CellTox Green Cytotoxicity Assay to monitor cytotoxicity in HepG2 cells - 40 hour (AID 1224879); further: nearly all actives have a fitted effect of over 40% in size
# In short: as §1
# [4] = qHTS RealTime-Glo MT Cell Viability Assay in HEK293 cells - 0 hour (AID 1224880); further: top concentration of the series differs between compounds; nearly all actives have a fitted effect of over 45% in size
# In short: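 Tox21 screen in HEK293 using RealTime-Glo MT chemistry, with cells and reagent co-dispensed. Luminescence proportional to viable cell number was captured at intervals during 40 h compound exposure at 37 C.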
# [5] = A CellTox Green Cytotoxicity Assay to monitor cytotoxicity in HEK293 cells - 32 hour (AID 1224881); further: nearly all actives have a fitted effect of over 40% in size
# In short: (§2)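 Seeding of HEK293 cells together with cytotoxicity dye preceded a 5 h incubation at 37 C/5% CO2. Test compounds in DMSO were then added and fluorescence monitored across 40 h.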
# [6] = A CellTox Green Cytotoxicity Assay to monitor cytotoxicity in HepG2 cells - 0 hour (AID 1224882); further: nearly all actives have a fitted effect of over 35% in size
# In short: as §1
# [7] = A CellTox Green Cytotoxicity Assay to monitor cytotoxicity in HepG2 cells - 32 hour (AID 1224883); further: nearly all actives have a fitted effect of over 50% in size
# In short: as §1
# [8] = A CellTox Green Cytotoxicity Assay to monitor cytotoxicity in HEK293 cells - 8 hour (AID 1224884); further: nearly all actives have a fitted effect of over 35% in size
# In short: as §2
# [9] = qHTS RealTime-Glo MT Cell Viability Assay in HepG2 cells - 16 hour (AID 1224885); further: nearly all actives have a fitted effect of over 50% in size
# In short: (§3)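 Cell number in HepG2 cultures estimated from NanoLuc luminescence generated by metabolic reduction of a prosubstrate by living cells. The homogeneous, nonlytic format allowed repeated reads at 0, 8, 16, 24, 32 and 40 h of compound exposure.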
# [10] = qHTS RealTime-Glo MT Cell Viability Assay in HepG2 cells - 32 hour (AID 1224877); further: nearly all actives have a fitted effect of over 55% in size
# In short: as §3
compound,measurement,setting,value
CC(C)CCC(=O)CCC(C)C,Potency,[1],inactive
same,Potency,[2],inactive
same,Potency,[3],inactive
same,outcome,[4],inactive
same,Potency,[5],inactive
same,Potency,[6],inactive
same,Potency,[7],inactive
same,Potency,[8],inactive
same,outcome,[9],inactive
CCCCCN(CCCOC)C(=O)C(CCC(=O)O)NC(=O)c1ccc(Cl)c(Cl)c1 (stereo not drawn),outcome,[10],inactive
same,outcome,[4],inactive
same,Potency,[5],inactive
same,Potency,[8],inactive
same,outcome,[9],inactive
Cc1ccccc1OCC1CO1 (stereo not drawn),Potency,[1],inactive
same,Potency,[3],inactive
same,outcome,[4],inactive
same,Potency,[5],inactive
same,Potency,[6],inactive
same,Potency,[7],inactive
same,Potency,[8],inactive
same,outcome,[9],inactive
CCN(CC)C(=O)C1CN2CCc3cc(OC)c(OC)cc3C2CC1OC(C)=O (stereo not drawn),Potency,[1],inactive
same,Potency,[2],inactive
same,Potency,[3],inactive
same,outcome,[4],inactive
same,Potency,[5],inactive
same,Potency,[6],inactive
same,Potency,[7],inactive
same,Potency,[8],inactive
same,outcome,[9],inactive
COC(=O)CCC(=O)O,Potency,[1],inactive
same,Potency,[2],inactive
same,Potency,[3],inactive
same,outcome,[4],inactive
same,Potency,[5],inactive
same,Potency,[6],inactive
same,Potency,[7],inactive
same,Potency,[8],inactive
same,outcome,[9],inactive
CC(C)COC(=O)/C=C/c1ccccc1,Potency,[1],inactive
same,outcome,[4],inactive
same,Potency,[6],inactive
same,Potency,[8],inactive
same,outcome,[9],inactive
C1CCN2C[C@@H]3C[C@@H](CN4CCCC[C@@H]34)[C@H]2C1,Potency,[1],inactive
same,Potency,[2],inactive
same,Potency,[3],inactive
same,outcome,[4],inactive
same,Potency,[5],inactive
same,Potency,[6],inactive
same,Potency,[7],inactive
same,Potency,[8],inactive
same,outcome,[9],inactive
CCC(O)C(C)(C)C (stereo not drawn),Potency,[1],inactive
same,Potency,[2],inactive
same,Potency,[3],inactive
same,outcome,[4],inactive
same,Potency,[6],inactive
same,Potency,[7],inactive
same,Potency,[8],inactive
same,outcome,[9],inactive
CCCO,Potency,[1],inactive
same,outcome,[4],inactive
same,Potency,[5],inactive
same,Potency,[6],inactive
same,Potency,[8],inactive
same,outcome,[9],inactive
CC(C)COC(=O)CCCCC(=O)OCC(C)C,Potency,[1],inactive
same,Potency,[2],inactive
same,Potency,[3],inactive
same,outcome,[4],inactive
same,Potency,[5],inactive
same,Potency,[6],inactive
same,Potency,[7],inactive
same,Potency,[8],inactive
same,outcome,[9],inactive
COC(/C=C(\C)CCC=C(C)C)OC,Potency,[1],inactive
same,Potency,[2],inactive
same,Potency,[3],inactive
same,outcome,[4],inactive
same,Potency,[5],inactive
same,Potency,[6],inactive
same,Potency,[7],inactive
same,Potency,[8],inactive
same,outcome,[9],inactive
Cc1nc([N+](=O)[O-])cn1-c1ccc([N+](=O)[O-])cc1,Potency,[1],inactive
same,Potency,[2],inactive
same,Potency,[3],inactive
same,outcome,[4],inactive
same,Potency,[5],inactive
same,Potency,[6],inactive
same,Potency,[7],inactive
same,Potency,[8],inactive
same,outcome,[9],inactive
Cc1oc(=O)oc1CN1CCN(c2cc3c(cc2F)c(=O)c(C(=O)O)c2n3C(C)S2)CC1 (stereo not drawn),Potency,[2],0.535 µM (active)
same,outcome,[4],inactive
same,Potency,[5],inactive
same,Potency,[6],inactive
same,Potency,[8],inactive
same,outcome,[9],inactive
CC(=O)Nc1ccc(C)cc1,Potency,[1],inactive
same,Potency,[2],inactive
same,Potency,[3],inactive
same,outcome,[4],inactive
same,Potency,[5],inactive
same,Potency,[6],inactive
same,Potency,[7],inactive
same,Potency,[8],inactive
same,outcome,[9],inactive
Nc1ccnc(=O)[nH]1,Potency,[1],inactive
same,Potency,[3],inactive
same,outcome,[4],inactive
same,Potency,[5],inactive
same,Potency,[6],inactive
same,Potency,[7],inactive
same,outcome,[9],inactive
C=C(C)C(=O)OC,Potency,[1],inactive
same,Potency,[2],inactive
same,Potency,[3],inactive
same,outcome,[4],inactive
same,Potency,[5],inactive
same,Potency,[6],inactive
same,Potency,[7],inactive
same,Potency,[8],inactive
same,outcome,[9],inactive
NC(=O)NC(=O)Cc1ccccc1,Potency,[1],inactive
same,Potency,[2],inactive
same,Potency,[3],inactive
same,outcome,[4],inactive
same,Potency,[5],inactive
same,Potency,[6],inactive
same,Potency,[7],inactive
same,Potency,[8],inactive
same,outcome,[9],inactive
COc1cc([N+](=O)[O-])ccc1N,Potency,[1],inactive
same,Potency,[2],inactive
same,Potency,[3],inactive
same,outcome,[4],inactive
same,Potency,[5],inactive
same,Potency,[6],inactive
same,Potency,[7],inactive
same,Potency,[8],inactive
same,outcome,[9],inactive
NS(=O)(=O)c1cc2c(cc1Cl)NC(CC1CCCC1)NS2(=O)=O (stereo not drawn),outcome,[10],inactive
same,Potency,[3],inactive
same,outcome,[4],inactive
same,Potency,[5],inactive
same,Potency,[8],inactive
CCCCC(C)C(=O)O (stereo not drawn),outcome,[4],inactive
same,Potency,[5],inactive
same,Potency,[8],inactive
same,outcome,[9],inactive
Cn1c(=O)c2c(ncn2CC2OCCO2)n(C)c1=O,Potency,[1],inactive
same,Potency,[2],inactive
same,Potency,[3],inactive
same,outcome,[4],inactive
same,Potency,[5],inactive
same,Potency,[6],inactive
same,Potency,[7],inactive
same,Potency,[8],inactive
same,outcome,[9],inactive
CC(C)(C)c1ccc(C=O)cc1,Potency,[1],inactive
same,Potency,[2],inactive
same,Potency,[3],inactive
same,outcome,[4],inactive
same,Potency,[6],inactive
same,Potency,[7],inactive
same,Potency,[8],inactive
same,outcome,[9],inactive
C[CH2][Ge]([Cl])([CH2]C)[CH2]C,Potency,[1],inactive
same,Potency,[2],inactive
same,Potency,[3],inactive
same,outcome,[4],inactive
same,Potency,[5],inactive
same,Potency,[6],inactive
same,Potency,[7],inactive
same,Potency,[8],inactive
same,outcome,[9],inactive
Cc1cc(C)cc([N+](=O)[O-])c1,Potency,[1],inactive
same,Potency,[2],55.6 µM (active)
same,outcome,[4],inactive
same,Potency,[5],inactive
same,Potency,[6],inactive
same,Potency,[8],inactive
same,outcome,[9],inactive
CO[Si](CCCS)(OC)OC,Potency,[1],inactive
same,Potency,[2],inactive
same,Potency,[3],inactive
same,outcome,[4],inactive
same,Potency,[5],inactive
same,Potency,[6],inactive
same,Potency,[7],inactive
same,Potency,[8],inactive
same,outcome,[9],inactive
CCCCC(CC)COC(=O)c1ccccc1 (stereo not drawn),Potency,[1],inactive
same,Potency,[2],inactive
same,Potency,[3],inactive
same,outcome,[4],inactive
same,Potency,[5],inactive
same,Potency,[6],inactive
same,Potency,[7],inactive
same,Potency,[8],inactive
same,outcome,[9],inactive
C=C(C)[C@@H]1CC[C@@H](C)C[C@@H]1O,Potency,[1],inactive
same,Potency,[2],inactive
same,Potency,[3],inactive
same,outcome,[4],inactive
same,Potency,[5],inactive
same,Potency,[6],inactive
same,Potency,[7],inactive
same,Potency,[8],inactive
same,outcome,[9],inactive
O=S(=O)(O)c1cc(O)ccc1O,outcome,[10],inactive
same,outcome,[4],inactive
same,Potency,[5],inactive
same,Potency,[6],inactive
same,Potency,[8],inactive
same,outcome,[9],inactive
CC(=O)Nc1ncc([N+](=O)[O-])s1,Potency,[2],inactive
same,Potency,[3],inactive
same,outcome,[4],inactive
same,Potency,[5],inactive
same,Potency,[7],inactive
same,Potency,[8],inactive
CNC(=O)C(c1ccccc1)c1ccccc1,outcome,[10],inactive
same,outcome,[4],inactive
same,Potency,[5],inactive
same,Potency,[6],inactive
same,Potency,[8],inactive
same,outcome,[9],inactive
O=C(O)Cc1cccc(-c2cc(CCCCCCc3ccc(O[C@H]4O[C@H](CO)[C@@H](O)[C@H](O)[C@@H]4O)c(-c4cccc(CC(=O)O)c4)c3)ccc2O[C@H]2O[C@H](CO)[C@@H](O)[C@H](O)[C@@H]2O)c1,cytotoxicity increase,[1],15.1% [at 0.29 µM]
same,cytotoxicity,[2],15.2% [at 0.29 µM]
same,cytotoxicity increase,[3],20% [at 0.29 µM]
same,"activity change, negative = cytotoxicity",[4],3.85% [at 0.29 µM]
same,cytotoxicity increase,[5],-14.2% [at 0.29 µM]
same,cytotoxicity increase,[8],-1.66% [at 0.29 µM]
same,"activity change, negative = cytotoxic",[9],17.8% [at 0.29 µM]
